# Assay results as given in PubChem BioAssay AID2314 (National Center for Advancing Translational Sciences (NCATS), 2010).
# In all, about 300,000 compounds went through this assay and about 37,000 (12%) were called active. Only a selection was taken, and actives are over-represented in it overall. A number with no mark means an inactive call. No stated cut-off is given here; in the data, active means max response mostly above about 13% (no sharp cut-off); inactive means mostly below about 14%.
# Test: Cycloheximide Counterscreen for Small Molecule Inhibitors of Shiga Toxin; further: read at 38.3 µM for the half of the compounds with a filed dose; 0% is about no effect
# Settings: cell reporter, cycloheximide protein synthesis inhibition counterscreen; active compounds read high
row,Compound,max response
1,COc1cc(C2OC(c3cc(OC)c(OC)c(OC)c3)C(C)C2C)cc(OC)c1OC (centres undefined),8.36%
2,c1cncc(-c2nnc3n2C2(CCCCC2)Cc2ccccc2-3)c1,-1.12%
3,COc1ccc(Cn2c(=O)sc3ccccc32)cc1OC,-0.76%
4,CC(CN1CCOCC1)c1ccccc1 (centres undefined),2.67%
5,COc1ccc(N2CCN(C(=O)c3ccc4c(Cl)c5c(nc4c3)CCCC5)CC2)cc1,-3.2%
6,Fc1ccc2nc(Nc3nc4c(s3)CCCC4)sc2c1,40.4% (active)
7,Cc1ccsc1C(=O)N/N=C/c1ccc([N+](=O)[O-])cc1,55% (active)
8,c1ccc(-c2cc(N3CCCCC3)c3ccccc3n2)cc1,-6.32%
9,CCC(C(=O)OC)n1cnc2c(oc3ccccc32)c1=O (centres undefined),-2.56%
10,COc1ccc(S(=O)(=O)N(C)C)cc1NC(=O)CSc1ncccn1,8.4%
11,Cc1ccc(C)c(S(=O)(=O)N2CCCOC2CNC(=O)C(=O)NC2CCCCC2)c1 (centres undefined),7.6%
12,Cn1c(CC2Sc3ccccc3NC2=O)nnc1SCC(=O)c1ccc(Cl)cc1 (centres undefined),6.52%
13,Cc1ccc(Cn2c(C)c3cnn(CC(=O)NCc4ccccn4)c(=O)c3c2C)cc1,-3.46%
14,CCOC(=O)C1CCN(C(=O)C2CCCN(S(=O)(=O)c3ccc(OC)c(Cl)c3)C2)CC1 (centres undefined),-4.35%
15,CC(C)C(C(=O)NCc1ccco1)N(CC1CCCO1)C(=O)CNS(=O)(=O)c1ccc(F)cc1 (centres undefined),-6.69%
16,Cc1cc(N2CCOCC2)nc2ccc(NC(=S)N3CCN(Cc4ccccc4)CC3)cc12,3.98%
17,COc1ccc(-n2nc(C(=O)NCC(=O)N3CCCCCC3)c3ccccc3c2=O)cc1Cl,1.06%
18,COC(=O)c1ccc(NC(=O)CSc2nnc(-c3ccncc3)n2C)cc1,0.526%
19,CC1CC(NC(=O)/C(C#N)=C/c2ccc[nH]2)CC(C)(C)C1 (centres undefined),4.89%
20,CCOc1ccc(NC(=O)CCNC(=O)c2ccc(Br)cc2)cc1,17.2%
21,CC1CN(C(=S)SCC(=O)c2ccccc2)CC(C)O1 (centres undefined),34.8% (active)
22,CS(=O)(=O)N1CCN(C(=O)CSc2ccccc2)CC1,-1.13%
23,COCCn1c(-c2ccc(OC)c(OC)c2)nc2ccccc21,18.4% (active)
24,COc1cccc(C(O)Cc2nc3ccccc3n2C)c1OC (centres undefined),20.6% (active)

row,Compound,max response
1,CCOc1ccccc1NC(=O)COc1ccc(S(=O)(=O)N2CCCC2)cc1,-2.13%
2,CCN1C(=O)C(C(=O)NC(C)c2ccccc2)C2CC1(C)Oc1ccccc12 (centres undefined),-6.07%
3,CC(C)Oc1ccc(/C=C(\NC(=O)/C=C/c2ccco2)C(=O)NCCc2nc3ccccc3[nH]2)cc1,5.81%
4,COc1ccc(S(=O)(=O)c2c[nH]c(=S)[nH]c2=O)cc1Cl,-3.71%
5,Cc1noc(C)c1C(=O)Nc1ccccn1,7.73%
6,COc1ccc2[nH]c(C(=O)N/N=C/c3cc(OC)c(OC)c(OC)c3)cc2c1,13.6%
7,CCc1nc(C)cn1S(=O)(=O)c1cc([N+](=O)[O-])ccc1Cl,-1.54%
8,COc1ccc(NC(=O)CN2C(=O)CSc3ccc(S(=O)(=O)N4CCC(C)CC4)cc32)cc1,9.42%
9,COc1ccc(OCc2ccc(-c3nc4ccccc4c(=O)n3N)o2)cc1,30.2% (active)
10,Cc1nc2ccccc2nc1N/N=C/c1ccc(O)cc1O,25% (active)
11,CC(=O)c1ccc(N2CCN(C(=O)C3CCN(S(=O)(=O)c4ccc5c(c4)CC(C)N5C(=O)C4CC4)CC3)CC2)cc1 (centres undefined),-0.93%
12,CCC(=O)NC(=Nc1nc2ccccc2s1)NC(=O)CC,28.7% (active)
13,CCc1ccc(NC(=O)Cn2nnc(C(=O)NCc3ccc4c(c3)OCO4)c2N)cc1,-3.61%
14,CC1CCCC(C)N1/N=C/c1ccccc1OC(F)F (centres undefined),7.52%
15,COc1cccc(CNS(=O)(=O)c2csc(C(N)=O)c2)c1,-4.05%
16,Cc1c(NC(=O)CCCOc2ccccc2)cccc1[N+](=O)[O-],6.53%
17,COc1ccc(C2C3=C(CCCC3=O)N(CC(=O)O)C3=C2C(=O)CCC3)cc1,-0.955%
18,CC(Cc1cccs1)NC(=O)NC1CCCCC1 (centres undefined),12%
19,CC(C)C(=O)NCC(c1cccs1)S(=O)(=O)c1ccc(F)cc1 (centres undefined),-4.81%
20,COCCNC(=O)/C(C#N)=C/c1cccc(OCc2ccccc2)c1,4.87%
21,CN(C)c1ccc(/C=N/NC(=O)C(O)c2ccc(Br)cc2)cc1 (centres undefined),8.48%
22,CCOc1ccc(C(C(=O)NC2CCCC2)N(C(=O)c2snc(C(N)=O)c2N)C2CCCC2)cc1 (centres undefined),-3%
23,COCCCNC(=O)COc1cc(C)c(Cl)c(C)c1,5.62%
24,COc1ccc(C)cc1NC(=S)N1CCOCC1,-2.32%

row,Compound,max response
1,O=C(Nc1ccc(Cl)cc1)c1ccsn1,50.1% (active)
2,COc1ccc(C/C(N)=N/OC(=O)c2ccco2)cc1OC,22.4% (active)
3,O=C(NC1CCN(Cc2ccccc2)CC1)c1ccc(Oc2cc(Cl)cc(Cl)c2)o1,-0.55%
4,O=C(c1ccncc1)N1CCN(c2ccc3ccccc3n2)CC1,8.94%
5,Cc1cc2c(cc1S(=O)(=O)NCc1ccc(Cl)cc1)OCC(=O)N2,1.87%
6,COc1ccccc1CSc1ncc(-c2ccc([N+](=O)[O-])cc2)[nH]1,29.2% (active)
7,CCOCN(C(=O)Cn1c(C(C)O)nc2ccccc21)c1c(C)cccc1CC (centres undefined),-4.33%
8,Cc1c(Cl)cccc1NC(=O)Nc1ccc(C(=O)N2CCCC2)cc1,-1.9%
9,Cc1cc(CNCc2c(C(=O)N(C)Cc3ccccc3)nc3ccccn23)nn1C,1.54%
10,Cc1cc(NC(=O)c2ccccc2C)no1,32.6% (active)
11,O=C1CCCCC1C(=O)c1ccccc1 (centres undefined),12.6%
12,COc1cccc(-c2nnc(NC(=O)c3ccc(S(=O)(=O)N(CC(C)C)CC(C)C)cc3)o2)c1,-5.08%
13,O=C(/C=C/c1cnc2ccccc2n1)NC1CCCCCC1,49.7% (active)
14,CCOc1ccccc1OCCCNCc1ccccc1,-2.14%
15,CCOC(=O)N1CCN(C(=O)COc2ccc(Cl)cc2C)CC1,-3.61%
16,C=CCn1c(CSc2nc3ccccc3s2)nnc1SCC(=O)NCc1ccco1,0.347%
17,COc1ccc(NC(=O)N2CCC3(CC2)OCCO3)c(OC)c1,0.567%
18,CCOC(=O)C1(Cc2cccc(OC)c2)CCN(C(C)CC(C)(C)O)CC1 (centres undefined),-3.86%
19,O=C(NCCCN1CCCCC1)C1CCCN(c2ncnc3c2nc2n3CCCCC2)C1 (centres undefined),-1.32%
20,Cc1ccc(NN=Nc2nc3c([nH]2)c(=O)n(C)c(=O)n3C)cc1,11.7%
21,Cc1ccc(Oc2cnn(-c3ccccc3)c(=O)c2Br)cc1,12.3%
22,CC(=O)NCCC(=O)Nc1nc(-c2ccc3c(c2)OCCO3)cs1,36.2% (active)
23,CC(=O)c1ccc(N2Cc3ccccc3C2)cc1,29.2% (active)
24,Cc1ccc(F)cc1NC(=O)N1CCCN(c2ccc(C(F)(F)F)cn2)CC1,-0.488%

row,Compound,max response
1,Cc1ccc(NC(=S)NCCN2CCOCC2)cc1,-2.44%
2,C/C(=N/NC(=O)c1ccncc1)c1ccc2c(c1)OCO2,0.639%
3,CSCCNC(=O)c1ccc2nc(Cc3ccccc3F)oc2c1,54.4% (active)
4,Cc1cc(CO)nn1-c1ccc([N+](=O)[O-])cc1,-1.2%
5,CCCc1cc(=O)oc2c(C)c(OCC(=O)NCc3ccccn3)ccc12,-0.405%
6,Cc1ccc(N2CCN(c3ccc(C)cc3)C2c2ccccn2)cc1,21.8% (active)
7,CNC(=O)C(NC(=O)c1ccccc1)=C(C)C,3.38%
8,COc1ccc(-c2[nH]ncc2CN(C)Cc2c(C)n[nH]c2C)c(OC)c1,-6.81%
9,COc1ccc(OC)c(NC(=O)c2sc3nc(C)cc(C)c3c2N)c1,1.77%
10,O=C(CSc1ccccc1)Nc1cc(Cl)ccc1Oc1ccccc1,-2.3%
11,Cc1cccc2sc(N(CCCN(C)C)C(=O)CCS(=O)(=O)c3ccccc3)nc12,8.46%
12,COc1ccc([N+](=O)[O-])cc1N(CC(=O)Nc1ccccc1C(=O)N1CCOCC1)S(C)(=O)=O,-2.31%
13,O=C(N/N=C/c1ccco1)c1ccc(C(=O)N/N=C/c2ccco2)o1,11.6%
14,CC(C(=O)NCC1CCCCC1)N(C)Cc1cccc(Cl)c1 (centres undefined),-4.34%
15,N/C(=N\OC(=O)Nc1ccc(Cl)c(Cl)c1)c1ncc(C(F)(F)F)cc1Cl,-4.62%
16,COc1ccc(/C=C(\NC(=O)c2ccccc2)C(=O)NCCN2CCOCC2)cc1OC,-1.94%
17,COc1ccc(N=C(C)c2sc3ccccc3c2O)cc1,43.2% (active)
18,Cc1ccc(-c2nn(-c3ccccc3)cc2/C=N/NC(=O)c2ccc3c(c2)OCO3)cc1,16.9% (active)
19,CCOC(=O)C1=C(c2ccc(OC)cc2)C(=O)c2ccccc2C1=O,1.07%
20,Cc1cccc(C2c3[nH]c4ccccc4c3CCN2C(=O)c2cc(-c3cccn3C)n[nH]2)n1 (centres undefined),-3.03%
21,O=C(N/N=C/c1ccccn1)c1cccnc1,17.5% (active)
22,COc1cccc(C(=O)NNC(=O)c2cccc(F)c2)c1,26.6% (active)
